The source of these data is PubChem BioAssay (EPA / NIEHS).

Inconclusive results are not listed. Active and inactive are the calls of the source. How the source made its calls: active means hit-call score of the fitted dose curve at least 0.9, where 1 is the maximum; inconclusive means response in the unintended direction; inactive means score below 0.9.

Test [1] in a line: ATG_GAL4_TRANS: Attagene TRANS-FACTORIAL HepG2 Assay for GAL4 (Internal Marker) (AID 2282976). Particulars: HepG2 Attagene TRANS GAL4 internal marker reporter. An outline of the steps:
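Liver HepG2 line bearing multiplexed GAL4-UAS reporter constructs; 24 h chemical treatment. Transcripts were quantified as fluorescent fragments on capillary electrophoresis after RT-PCR and HpaI cut, with activity fitted upward from DMSO.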

Test [2] addresses Estrogen-related receptor gamma (Homo sapiens) (UniProt P62508). Put plainly: ATG_ERRg_TRANS: Attagene TRANS-FACTORIAL HepG2 Assay for human Estrogen-Related Receptor gamma (ERRg) (AID 2282977).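 Further: hits increase reporter signal over DMSO so potencies reflect activators.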 Particulars: HepG2 Attagene TRANS reporter, ERRg transactivation. Put shortly:
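HepG2 cells transiently transfected with multiplexed GAL4-UAS reporter units and chimeric NR-Gal4 constructs were exposed to test chemicals for 24 h. Reporter mRNA was measured by RT-PCR, 6-FAM primer extension, HpaI digestion and capillary electrophoresis; gain-of-signal versus DMSO.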

For test [3], the target named is Glucocorticoid receptor (Homo sapiens) (UniProt P04150). Briefly: ATG_GR_TRANS: Attagene TRANS-FACTORIAL HepG2 Assay for human Glucocorticoid Receptor (GR) (AID 2282978).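 Further: activators score as hits since higher reporter transcript over DMSO is fitted.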 Particulars: HepG2 Attagene TRANS GR reporter, mRNA transcription. Put shortly: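 After 24 h incubation with test chemical, transfected HepG2 cells were lysed for RNA; reporter cDNA was amplified, FAM-labelled, HpaI-digested and sized on a capillary analyser. Signal gain relative to DMSO was scored.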
Glucocorticoid receptor (Homo sapiens), sequence (P04150 whole entry, looked up): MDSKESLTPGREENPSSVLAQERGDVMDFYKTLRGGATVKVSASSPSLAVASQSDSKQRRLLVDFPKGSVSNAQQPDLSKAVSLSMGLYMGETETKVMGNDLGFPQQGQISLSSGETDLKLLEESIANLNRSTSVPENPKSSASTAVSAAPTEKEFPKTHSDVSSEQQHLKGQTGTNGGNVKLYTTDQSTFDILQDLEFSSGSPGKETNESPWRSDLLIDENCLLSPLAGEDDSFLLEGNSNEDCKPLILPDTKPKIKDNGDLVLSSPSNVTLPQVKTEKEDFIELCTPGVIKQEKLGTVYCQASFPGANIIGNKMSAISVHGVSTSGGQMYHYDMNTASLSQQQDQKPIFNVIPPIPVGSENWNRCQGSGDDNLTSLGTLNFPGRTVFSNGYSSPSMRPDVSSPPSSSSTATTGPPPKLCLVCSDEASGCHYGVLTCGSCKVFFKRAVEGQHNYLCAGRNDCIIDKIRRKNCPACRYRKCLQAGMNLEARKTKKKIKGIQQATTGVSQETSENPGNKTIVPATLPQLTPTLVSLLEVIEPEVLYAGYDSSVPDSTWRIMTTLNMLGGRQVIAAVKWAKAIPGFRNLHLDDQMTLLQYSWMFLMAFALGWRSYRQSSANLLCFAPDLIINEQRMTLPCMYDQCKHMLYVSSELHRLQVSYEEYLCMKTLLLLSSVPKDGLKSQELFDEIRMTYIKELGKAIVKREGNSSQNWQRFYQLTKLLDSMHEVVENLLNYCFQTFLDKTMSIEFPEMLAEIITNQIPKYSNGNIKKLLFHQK

Test [4] has as its target Oxysterols receptor LXR-beta (Homo sapiens) (UniProt P55055). Put plainly: ATG_LXRb_TRANS: Attagene TRANS-FACTORIAL HepG2 Assay for human Liver X Receptor beta (LXRb) (AID 2282981). Particulars: HepG2 Attagene TRANS GAL4-LXRb reporter, mRNA. Put shortly:
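HepG2 cells transiently transfected with multiple reporter transcription units carrying chimeric NR-Gal4 proteins acting on GAL4-UAS reporters; compound exposure 24 h. Reporter mRNA quantified by RT-PCR, 6-FAM labelling, HpaI digestion and capillary electrophoresis; gain of signal versus DMSO.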

The target of test [5] is Hepatocyte nuclear factor 4-alpha (Homo sapiens) (UniProt P41235). Put plainly: ATG_HNF4a_TRANS: Attagene TRANS-FACTORIAL HepG2 Assay for human Hepatocyte Nuclear Factor 4 alpha (HNF4a) (AID 2282982). Particulars: HepG2 HNF4a transactivation reporter, mRNA readout. An outline of the steps: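 HepG2 cells transiently transfected with multiplexed GAL4-UAS reporter units responsive to chimeric NR-GAL4 proteins; compound exposure 24 h. Reporter mRNA quantified by RT-PCR, 6-FAM labelling, HpaI digestion and capillary electrophoresis; gain of signal versus DMSO baseline.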
Hepatocyte nuclear factor 4-alpha (Homo sapiens), sequence (P41235 whole entry, looked up, the tested form may be a part): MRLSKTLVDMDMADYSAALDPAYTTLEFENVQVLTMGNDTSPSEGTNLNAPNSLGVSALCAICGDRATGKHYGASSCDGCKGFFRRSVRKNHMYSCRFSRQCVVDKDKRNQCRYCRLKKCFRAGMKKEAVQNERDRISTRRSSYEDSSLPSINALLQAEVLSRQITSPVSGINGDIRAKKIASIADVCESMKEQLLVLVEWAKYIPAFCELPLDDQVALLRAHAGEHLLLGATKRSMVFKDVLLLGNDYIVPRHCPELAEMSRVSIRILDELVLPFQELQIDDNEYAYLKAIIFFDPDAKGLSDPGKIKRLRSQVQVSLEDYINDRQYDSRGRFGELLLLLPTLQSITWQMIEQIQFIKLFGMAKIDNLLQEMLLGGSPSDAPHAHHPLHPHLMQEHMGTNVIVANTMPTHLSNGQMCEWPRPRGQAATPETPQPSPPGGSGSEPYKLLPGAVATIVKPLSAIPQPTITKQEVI

The nature of test [6]: ATG_M_06_TRANS: Attagene TRANS-FACTORIAL HepG2 Assay for M06 Transcription Factor (Internal Marker) (AID 2282983).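 Further: reporter transcript level by RT-PCR then capillary electrophoresis fluorescence.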 Particulars: HepG2 Attagene TRANS M06 internal marker reporter. Put shortly: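 Internal-marker background readout from a multiplexed TRANS reporter system in HepG2; 24 h dosing; mRNA induction quantified by RT-PCR plus capillary electrophoresis fluorescence; DMSO as negative control and baseline.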

Test [7] addresses Nuclear receptor subfamily 4 group A member 2 (Homo sapiens) (UniProt P43354). Put plainly: ATG_NURR1_TRANS: Attagene TRANS-FACTORIAL HepG2 Assay for human Nuclear Receptor Related Protein 1 (NURR1) (AID 2282985). Particulars: HepG2 Attagene TRANS reporter, mRNA readout. Put shortly: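 HepG2 cells transiently transfected with GAL4-UAS reporter units and chimeric NR-Gal4 constructs; chemical exposure 24 h. Reporter mRNA quantified by RT-PCR, fluorescent labelling and capillary electrophoresis; gain of signal fitted relative to DMSO baseline.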

The target of test [8] is Bile acid receptor (Homo sapiens) (UniProt Q96RI1). Briefly: ATG_FXR_TRANS: Attagene TRANS-FACTORIAL HepG2 Assay for Farnesoid X Receptor (FXR) (AID 2282979).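 Further: hits raise reporter mRNA above DMSO so AC50 marks FXR activation.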 Particulars: HepG2 Attagene TRANS FXR-GAL4 reporter transcription. An outline of the steps:
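After 24 h chemical treatment of transfected HepG2 cells, GAL4-UAS reporter transcripts driven by an exogenous FXR-GAL4 fusion were measured by RT-PCR and capillary electrophoresis. Increases over DMSO were fitted.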

Test [9] is described as follows: ATG_M_32_TRANS: Attagene TRANS-FACTORIAL HepG2 Assay for M32 Transcription Factor (Internal Marker) (AID 2282984).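 Further: transcript level of a background control reporter unit measured by RT-PCR and capillary electrophoresis.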 Particulars: HepG2 Attagene TRANS M32 internal marker reporter. An outline of the steps: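 HepG2 cells transiently transfected with multiple GAL4-UAS reporter transcription units, dosed for 24 hours; reporter mRNA quantified by RT-PCR, 6-FAM primer extension, HpaI digestion and capillary electrophoresis. Gain-of-signal fitted versus DMSO baseline; internal background-control marker.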

The target in test [10] is Oxysterols receptor LXR-alpha (Homo sapiens) (UniProt Q13133). Put plainly: ATG_LXRa_TRANS: Attagene TRANS-FACTORIAL HepG2 Assay for human Liver X Receptor alpha (LXRa) (AID 2282980). Particulars: HepG2 Attagene TRANS reporter, LXRa transactivation. An outline of the steps: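 In this multiplexed TRANS system, compounds act on HepG2 cells carrying GAL4-UAS reporter units and a receptor-GAL4 fusion for 24 h. Induced reporter RNA is amplified, fluorescently labelled and sized by capillary electrophoresis, with DMSO as baseline.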
Oxysterols receptor LXR-alpha (Homo sapiens), sequence (Q13133 whole entry, looked up, the tested form may be a part): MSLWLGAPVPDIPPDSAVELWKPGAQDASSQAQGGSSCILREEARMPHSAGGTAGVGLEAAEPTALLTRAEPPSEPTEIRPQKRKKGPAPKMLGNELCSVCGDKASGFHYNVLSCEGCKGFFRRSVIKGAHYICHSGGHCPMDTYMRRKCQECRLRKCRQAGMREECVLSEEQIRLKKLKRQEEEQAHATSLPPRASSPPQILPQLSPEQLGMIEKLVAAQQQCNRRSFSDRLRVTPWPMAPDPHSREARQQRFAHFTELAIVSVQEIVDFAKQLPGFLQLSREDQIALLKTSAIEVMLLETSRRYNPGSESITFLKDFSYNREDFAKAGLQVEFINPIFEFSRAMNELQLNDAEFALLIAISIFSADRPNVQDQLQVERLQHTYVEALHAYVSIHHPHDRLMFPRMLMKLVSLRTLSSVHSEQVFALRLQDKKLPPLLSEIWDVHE

Oxysterols receptor LXR-beta (Homo sapiens), sequence (P55055 whole entry, looked up, the tested form may be a part): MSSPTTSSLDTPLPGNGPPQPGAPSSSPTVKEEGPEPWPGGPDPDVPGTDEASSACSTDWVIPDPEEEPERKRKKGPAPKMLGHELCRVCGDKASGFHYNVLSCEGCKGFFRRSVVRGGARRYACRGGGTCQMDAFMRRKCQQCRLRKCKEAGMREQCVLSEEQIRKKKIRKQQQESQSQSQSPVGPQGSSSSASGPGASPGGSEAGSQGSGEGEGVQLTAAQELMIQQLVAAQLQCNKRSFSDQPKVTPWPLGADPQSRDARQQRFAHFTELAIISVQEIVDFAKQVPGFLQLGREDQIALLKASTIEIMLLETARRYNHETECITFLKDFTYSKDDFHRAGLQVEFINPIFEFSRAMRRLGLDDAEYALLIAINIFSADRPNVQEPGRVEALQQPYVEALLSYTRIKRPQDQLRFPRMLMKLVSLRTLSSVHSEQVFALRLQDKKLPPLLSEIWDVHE
Estrogen-related receptor gamma (Homo sapiens), sequence (P62508 whole entry, looked up, the tested form may be a part): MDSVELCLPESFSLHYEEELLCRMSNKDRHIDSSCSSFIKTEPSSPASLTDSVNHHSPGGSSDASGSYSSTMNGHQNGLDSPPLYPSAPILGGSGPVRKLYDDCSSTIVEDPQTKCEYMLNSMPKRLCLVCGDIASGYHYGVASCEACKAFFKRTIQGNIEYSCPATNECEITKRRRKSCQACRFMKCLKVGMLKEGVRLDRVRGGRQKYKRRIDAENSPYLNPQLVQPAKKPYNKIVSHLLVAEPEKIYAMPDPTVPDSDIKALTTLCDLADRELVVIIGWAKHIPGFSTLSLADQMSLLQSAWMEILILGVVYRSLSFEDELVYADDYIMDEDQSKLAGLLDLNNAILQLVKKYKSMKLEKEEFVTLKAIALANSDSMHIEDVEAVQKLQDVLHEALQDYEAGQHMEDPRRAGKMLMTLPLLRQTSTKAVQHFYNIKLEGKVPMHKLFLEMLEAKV
Bile acid receptor (Homo sapiens), sequence (Q96RI1 whole entry, looked up, the tested form may be a part): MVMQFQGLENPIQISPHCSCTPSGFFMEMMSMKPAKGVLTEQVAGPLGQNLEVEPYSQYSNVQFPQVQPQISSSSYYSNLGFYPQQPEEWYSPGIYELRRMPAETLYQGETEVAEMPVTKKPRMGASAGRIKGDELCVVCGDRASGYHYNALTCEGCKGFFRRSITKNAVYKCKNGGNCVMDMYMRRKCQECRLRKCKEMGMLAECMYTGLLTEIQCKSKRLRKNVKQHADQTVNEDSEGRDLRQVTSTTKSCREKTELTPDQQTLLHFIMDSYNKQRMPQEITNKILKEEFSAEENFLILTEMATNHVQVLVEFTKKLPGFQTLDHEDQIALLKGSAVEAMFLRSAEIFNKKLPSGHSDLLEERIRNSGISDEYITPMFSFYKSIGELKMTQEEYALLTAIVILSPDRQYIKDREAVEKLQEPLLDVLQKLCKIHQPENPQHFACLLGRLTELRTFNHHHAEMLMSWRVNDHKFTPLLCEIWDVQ
Nuclear receptor subfamily 4 group A member 2 (Homo sapiens), sequence (P43354 whole entry, looked up, the tested form may be a part): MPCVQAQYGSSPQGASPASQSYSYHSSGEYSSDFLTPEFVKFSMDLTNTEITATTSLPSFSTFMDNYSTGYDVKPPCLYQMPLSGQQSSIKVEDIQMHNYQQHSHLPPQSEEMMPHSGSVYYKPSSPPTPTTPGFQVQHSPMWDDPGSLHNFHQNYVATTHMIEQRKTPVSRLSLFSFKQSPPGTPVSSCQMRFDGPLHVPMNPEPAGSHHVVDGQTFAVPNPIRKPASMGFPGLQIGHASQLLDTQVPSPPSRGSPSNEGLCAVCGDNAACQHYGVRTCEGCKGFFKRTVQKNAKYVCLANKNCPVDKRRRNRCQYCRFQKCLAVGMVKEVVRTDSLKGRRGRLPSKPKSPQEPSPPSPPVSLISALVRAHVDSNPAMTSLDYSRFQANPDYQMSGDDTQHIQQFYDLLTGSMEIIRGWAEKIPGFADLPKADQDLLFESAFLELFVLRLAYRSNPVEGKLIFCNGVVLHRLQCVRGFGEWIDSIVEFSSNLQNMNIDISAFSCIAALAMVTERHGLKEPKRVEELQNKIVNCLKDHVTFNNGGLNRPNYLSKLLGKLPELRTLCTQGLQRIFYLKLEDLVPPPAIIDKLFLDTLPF

As for `CCOC(=O)c1ccccc1C(=O)OCC`, the call in [1], in test [2], in [3], in test [4], in test [5] and in [6] was inactive. The molecule was called inactive in [7].
As to `CC(C)(C)c1ccccc1OP(=O)(Oc1ccccc1)Oc1ccccc1`, the outcome in test [1], in test [2], in test [8] and in test [9] was inactive. Further, in test [7], the AC50 – broadly, the concentration at which the activity in the assay is half-maximal – was 57.4 µM (active).
On to `O=C(O)C(F)(OC(F)(F)C(F)(F)C(F)(F)F)C(F)(F)F` (centres undefined), for which the outcome in test [1], in test [2], in [8], in test [10], in test [4] and in [5] was inactive. Moreover, the molecule was classed as inactive in test [6], in test [9] and in [7].
In the case of `CCCCOCCOP(=O)(OCCOCCCC)OCCOCCCC`, the molecule was called inactive in [1], in test [3], in test [10], in test [4], in test [5] and in test [6]. In addition, the molecule was classed as inactive in test [9] and in test [7].
As to `CCCCCCCc1ccc(O)cc1`, the molecule was classed as inactive in [1], in test [3], in [4], in test [5], in test [6] and in test [9]. In addition, the molecule was called inactive in test [7].
Consider `CC(O)C(F)(F)C(F)(F)F` (centres undefined), for which the call in [1], in test [2], in test [3], in test [8], in test [10] and in test [4] was inactive. Further, the outcome in test [5], in test [6], in [9] and in [7] was inactive.
Turning to `COP(N)(=S)OC`, the molecule was classed as inactive in [1], in test [3] and in test [9].
Take `O=P1(N(CCCl)CCCl)NCCCO1` (centres undefined): the molecule was called inactive in [1], in [3], in test [4], in [6] and in test [9].
In the case of `Cc1ccc(C(=O)Cl)cc1`, the call in test [1], in test [2], in test [10], in test [5], in [6] and in test [9] was inactive.
Consider `O=NN1CCCC1`, for which the call in [1], in [3], in test [10], in test [4], in test [5] and in test [9] was inactive.
`CCCCN(CCCC)SN(C)C(=O)Oc1cccc2c1OC(C)(C)C2`: the molecule was called inactive in test [1], in [3], in test [5], in [6] and in [7].
As for `CC(=O)CCc1ccc2c(c1)OCO2`, the result in [1], in test [2], in [8], in [4], in test [6] and in test [9] was inactive. In addition, the molecule was classed as inactive in [7].
As for `c1ccc2c(c1)Nc1ccccc1S2`, the outcome in test [1], in [2], in test [10], in test [4], in test [5] and in test [6] was inactive. In test [9], the molecule was called inactive.
Consider `O=C(CBr)OCc1ccccc1`, for which the call in test [1], in test [3], in [8], in test [10] and in test [6] was inactive.
Turning to `CC(C)CBr`, the molecule was called inactive in [1], in test [2], in [8], in test [10], in test [6] and in [9].
As to `Cc1c([N+](=O)[O-])cc2c(c1[N+](=O)[O-])C(C)(C)CC2(C)C`, the molecule was called inactive in [1], in test [8], in test [10] and in [6]. For the same molecule, the AC50 in test [7] is 14.6 µM (active).
Regarding `O=[N+]([O-])c1ccc(Cl)c(Cl)c1`, the molecule was called inactive in test [2], in [8], in test [4] and in test [6].
On to `CNC(=O)Oc1ccc(N(C)C)c(C)c1`, for which the result in test [2], in test [10], in test [4], in test [5] and in test [9] was inactive.
As to `ClC1=C(Cl)C2(Cl)C3C(Cl)C(Cl)CC3C1(Cl)C2(Cl)Cl` (centres undefined), the AC50 in test [3] is 100 µM (active); in test [8] it was 54.7 µM (active). Moreover, the molecule was classed as inactive in test [4], in [6] and in test [9].
`Cc1ccc([N+](=O)[O-])cc1C`: the molecule was called inactive in test [1], in [8], in test [5], in test [6] and in test [9].
As for `Cc1ccc2c(c1N)C(=O)c1ccccc1C2=O`, the molecule was called inactive in test [2], in test [3], in [8], in [10], in test [5] and in [9]. Moreover, in test [7], the molecule was called inactive.
Consider `CCC1(c2ccccc2)C(=O)N=C(O)NC1=O` (centres undefined), for which the molecule was classed as inactive in [1], in test [4], in test [5] and in [6].
Regarding `CCOC(=O)c1ccccc1N`, the call in test [3], in test [8], in [10], in [4], in test [6] and in test [9] was inactive.
Take `O=C(O)CF`: the result in test [1], in test [5], in test [6], in [9] and in [7] was inactive.
As for `O=S(=O)(F)C(F)(F)C(F)(F)C(F)(F)C(F)(F)C(F)(F)C(F)(F)C(F)(F)C(F)(F)F`, the outcome in test [2], in [10], in test [4], in test [5], in test [6] and in [9] was inactive. Also, the outcome in test [7] was inactive.
